Test results published in PubChem BioAssay (NCI).
Compounds without any hit were thinned out: in the full panel of roughly 83,000, 20% have a hit.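 Testing used 96-well plates and a 48-hour single-concentration exposure. Example: -40 means 40% of the starting cells died.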 The source made the active and inactive calls.

These compounds were tested on SN12C renal (assay: NCI-60 one-dose screen, 48 h (100 = growth as untreated, 0 = no growth, -100 = all killed)). Conditions: 10 µM unless noted.
Method: Growth inhibition of the SN12C human tumor cell line is measured as a screen for anti-cancer activity. Cells are grown in 96 well plates and exposed to the test compound for 48 hours. Compounds are tested at a single concentration, which is 10^-5 M for most compounds. The reported endpoint is percent growth (GI% or GIPRCNT), where numbers from 0 - 100% represent growth inhibition, and numbers from -100% - 0 represent cell death. For example, a value of 40 represents 60% growth inhibition. A value of 0 means no net growth occurred over the course of the experiment. A value of -40 indicates 40% of cells at the beginning of the experiment died by the end of the experiment. A value of -100 means all cells are dead at the end of the experiment.
NCI-60 Human Tumor Cell Lines Screen was performed using the standard one-dose NCI protocol, which is described in more detail at https://dtp.cancer.gov/discovery_development/nci-60/default.htm.
Compounds with GIPRCNT values below 10 were considered active. Activity score was based on GIPRCNT using the following formula: […]
Score is 0 for GIPRCNT values of 100 or above, 50 for GIPRCNT values of 0, and 100 for GIPRCNT values of -100.

| Structure (SMILES) | growth |
| --- | --- |
| CCCCCCCCCCCCCCCCNC(=S)N/N=C/c1ccc(O)cc1O | 74.2% (inactive) |
| C/C(=N\Nc1ccc(Cl)cn1)c1ccc2ccccc2n1 | 18% (inactive) |
| COc1cccc2c1nc1cccc(OC)c1[n+]2[O-] | 43.7% (inactive) |
| COC(=O)C(N)CC(C)C (stereo not given) | 17.6% (inactive) |
| N=C(N)c1ccc(-c2ccc(-c3ccc(Cl)cc3)s2)s1 | -50% (active) |
| C/C(=C\c1ccc2ccccc2c1)[N+](=O)[O-] | 89.6% (inactive) |
| CCCCCSc1ccc2nc(NC(=O)OCC)sc2c1 | 52.5% (inactive) |
| COC1=CC(c2ccc[nH]2)=N/C1=C\c1[nH]c(C)c(C(=O)CCCCC(=O)NC(C)(C)C)c1C | 55.3% (inactive) |
| O=C(Nc1ccc(Cl)c(Cl)c1)O/N=C\c1c(Cl)ccc([N+](=O)[O-])c1Cl | -52.4% (active) |
| CC1=C[C@@H]2c3c(c(O)c(O)c4oc5cc(O)cc(O)c5c(=O)c34)[C@@H](c3cc(O)c(O)c4oc5cc(O)cc(O)c5c(=O)c34)[C@@H]2C(C)(C)C1 | 2.58% (active) |
| CCOC(=O)CCCCCCCCC(=O)OCC | 102% (inactive) |
| CC(C)(C)c1ccc(OCCOC(=O)CBr)cc1 | 116% (inactive) |
| O=C(Nc1ccc(-n2cc(-c3ccncc3)c(-c3ccc(Cl)c(O)c3)n2)cc1)c1cc(Cl)cc(Cl)c1 | 70.2% (inactive) |
| CC(C)OC(=O)[C@H](C)N[P@@](=O)(OC[C@@]1(C)O[C@@H](n2cc(F)c(N)nc2=O)C[C@@H]1O[P@](=O)(N[C@@H](C)C(=O)OC(C)C)Oc1ccccc1)Oc1ccccc1 | 72.6% (inactive) |
| CN1CCN(Cc2ccc(NC(=O)c3cncc(C#Cc4c(N)ncc5ccc(F)cc45)c3)cc2C(F)(F)F)CC1 | 36.4% (inactive) |
| CC(=O)CC(=O)OC/C=C(/C)CCC=C(C)C | 94.5% (inactive) |
| Clc1ccc(N/N=C/c2ccccn2)nc1 | 14.4% (inactive) |
| COc1cc(/C=C/C(=O)/C=C(/C=C/c2ccc(OC(C)=O)c(OC)c2)OB(F)F)ccc1OC(C)=O | 42.3% (inactive) |
| COC(=O)/C=C/c1cc(O)c2oc(-c3ccc(O)c(O)c3)c(C(=O)OC)c2c1 | 34.4% (inactive) |
| CSC1=Nc2c(c(C)c(-c3ccccc3)n2CCCCl)C2=NC(=O)CN12 | 86.3% (inactive) |

| Structure (SMILES) | growth |
| --- | --- |
| CCC1(CC)C(OC)NC(Br)=C(C#N)C1(C#N)C(N)=O (stereo not given) | 106% (inactive) |
| CC(=O)CCS(=O)c1ccccc1 (stereo not given) | 98.6% (inactive) |
| CC(C)OC(=O)c1ccc2n1CCCc1cnc(Nc3ccccc3)nc1-2 | 81.7% (inactive) |
| CC/C(=N\Nc1nc2ccccc2n1C)c1ccccn1 | 13.6% (inactive) |
| NC(=O)c1c(Nc2ccccc2)nn2cc(-c3nc4ccccc4s3)c(N)nc12 | 95.5% (inactive) |
| O=P(OCCCl)(OCCCl)C(O)c1ccccc1Cl (stereo not given) | 111% (inactive) |
| CCCCCc1ccnc(CC(=O)c2ccc(OC)cc2)c1 | 91.8% (inactive) |
| O=S(=O)(Cc1cccc2c(CS(=O)(=O)c3ccc(Cl)cc3)cccc12)c1ccc(Cl)cc1 | 98.6% (inactive) |
| CCOC(=O)c1ccc2n1CCCc1cnc(NC(C)=O)nc1-2 | 102% (inactive) |
| Nc1nc2c(c3cnccc13)C(c1cccc(Cl)c1)Cc1cnccc1-2 (stereo not given) | 33.8% (inactive) |
| COC1NC(Cl)=C(C#N)C(C#N)(C#N)C1(C)C (stereo not given) | 104% (inactive) |
| CCOC(=O)C1=C(c2ccccc2)NC(=O)NC1CN1C(=O)c2ccccc2C1=O (stereo not given) | 107% (inactive) |
| Cc1cc(CSc2ccc(Cl)cc2)ccc1N | 42% (inactive) |
| Oc1ccc([S+](c2ccc(O)cc2)c2ccc(O)cc2)cc1 | 95.2% (inactive) |
| CCCCCCCCCC(C)NC(=O)CCl (stereo not given) | 75.1% (inactive) |
| O=C1CSC(c2ccccc2Cl)N1c1nnc(-c2ccncc2)o1 (stereo not given) | 98.3% (inactive) |
| COc1cc2c(cc1OC)C(Cc1cc(OC)c(OC)cc1[N+](=O)[O-])=NCC2 | 77.9% (inactive) |
| COc1nc(OC)nc(-c2cc(-c3cc(OC)c(OC)c(OC)c3)no2)n1 | 94.6% (inactive) |
| N#CCc1ncc(-c2ccc(C(F)(F)F)cc2)c(NC2CCCCCC2)n1 | 30.4% [100 µM] (inactive) |
| c1cc[c]([Bi]([c]2ccccc2)[c]2ccccc2)cc1 | 97.1% (inactive) |
